The panel holds about 79,000 compounds, 15% with a hit somewhere; the sample as a whole holds those more often. Values without a mark were called inactive. The source made the active and inactive calls. Rule as the data show it: active = growth inhibition above about 70%; inactive = the rest.

Assay [1] can be described thus: NCI Yeast Anticancer Drug Screen. Data for the rad50 strain (AID 155).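 Also: 0% = growth of vehicle-only cultures of the same strain.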 Conditions: S. cerevisiae rad50 strain growth inhibition; at 50.0 µM; hits give high values. In short, it runs like this: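 Cells are treated with compound, grown, and their growth is then scored against vehicle-only cultures of the same repair-deficient yeast strain.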
Assay [2] is described as follows: NCI Yeast Anticancer Drug Screen. Data for the mec2-1 strain (AID 157). As to conditions: S. cerevisiae mec2-1 strain, at 50.0 µM, hits give high values. In outline: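 Strain: mec2-1 (DNA repair/cell cycle alteration). Compound exposure, then growth measured; inhibition expressed relative to vehicle.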
A short description of assay [3]: NCI Yeast Anticancer Drug Screen. Data for the sgs1 mgt1 strain (AID 161).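 Also: 0% = growth of cultures given vehicle only.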 Conditions: S. cerevisiae sgs1 mgt1 strain, at 50.0 µM, hits give high values. In outline:
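Read-out: growth inhibition vs vehicle controls. Cells: mutant yeast strain deficient in DNA damage repair.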

The nature of assay [4]: NCI Yeast Anticancer Drug Screen. Data for the cln2 rad14 strain (AID 165).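 Also: 0% = growth equal to vehicle treated cultures.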 Conditions: S. cerevisiae cln2 rad14 strain, at 50.0 µM, hits give high values. In short, it runs like this: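 Compounds are applied to the cln2 rad14 yeast strain, and growth is then compared with that of vehicle-treated cultures to give inhibition.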
Assay [5] is described as follows: NCI Yeast Anticancer Drug Screen. Data for the bub3 strain (AID 167). As to conditions: S. cerevisiae bub3 mutant strain, at 50.0 µM, hits give high values. In short, it runs like this: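 Part of a panel of yeast mutants defective in DNA damage repair or cell cycle regulation. Each strain is grown with compound, and inhibition is calculated relative to solvent-treated cultures.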

Assay [6] in a line: NCI Yeast Anticancer Drug Screen. Data for the mlh1 rad18 strain (AID 175). Conditions: S. cerevisiae mlh1 rad18 strain growth inhibition; at 50.0 µM; hits give high values. In short, it runs like this:
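Read-out is yeast growth inhibition, calculated against vehicle-only controls. The compound was applied to a strain engineered with DNA damage repair alterations.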

For the molecule `O=C(Nc1ccn(CCOC(=O)c2ccccc2)c(=O)n1)c1ccccc1`, the growth inhibition in assay [1] was -9.4%; in assay [2], -21.3%; in assay [3], 22.8%; in assay [4], 14.6%; in assay [5], 23.7%; in assay [6], 47.6%.
For `CCc1ccccc1N1C(=O)C(=O)C(c2nc3ccccc3s2)C(=O)C1=O`, the growth inhibition is 12.7% in assay [1]; 5.05% in assay [2]; 17.2% in assay [3]; 15.5% in assay [4]; 2.3% in assay [5]; 10.3% in assay [6].
In the case of `O=C1NC(=O)C(F)[CH]([Ge](=[O])[O][Ge](=[O])[CH]2NC(=O)NC(=O)C2F)N1` (stereo not given), the growth inhibition in assay [1] was -7.45%; in assay [2], -8.85%; in assay [3] it was 0.2%; in assay [4], -7.35%; in assay [5], 0.7%; in assay [6], -17.9%.
`Cc1ncc(CN2CSC(CCO)C2C)c(N)n1` (stereo not given): the growth inhibition in assay [1] was 32.6%; in assay [2], 8.4%; in assay [3] it was 27.2%; in assay [4] it was 16.8%; in assay [5], 17.4%; in assay [6] it was 43.1%.
As to `O=S(=O)(SC1=NCCN1)c1ccc2ccccc2c1`, the growth inhibition was -2.75% in assay [1]; -5.15% in assay [2]; -15.1% in assay [3]; 6.65% in assay [4]; -3% in assay [5]; -41.5% in assay [6].
As to `COC(=O)CCC1=C(C)C2=NC1=CC1=NC(=CC3=NC(=Cc4[nH]c(/c(=C\O)c4C)=C2)C(C=O)=C3C)C(C)=C1CCC(=O)OC`, the growth inhibition in assay [1] was 28.1%; in assay [2], 16.5%; in assay [3] it was 32.2%; in assay [4] it was 26.9%; in assay [5], 9.15%; in assay [6], 11.6%.
`CCOC(=O)NC`: the growth inhibition was 14.4% in assay [1]; 1.6% in assay [2]; -19.6% in assay [3]; 3.85% in assay [4]; -1% in assay [5]; 9.8% in assay [6].
Take `NC(=O)c1cn(Cc2ccccc2)c(=O)n1Cc1ccccc1`: the growth inhibition in assay [1] is 9.75%; in assay [2] it was 18.2%; in assay [3] it was -3.2%; in assay [4] it was 9.45%; in assay [5], 23.8%; in assay [6] it was 11.7%.
As to `O=S(=O)(O)CCc1ccccc1`, the growth inhibition is 1.9% in assay [1]; 9.15% in assay [2]; -10.9% in assay [3]; -7.5% in assay [4]; -21.1% in assay [5]; -26.5% in assay [6].
For `O=C1CC(c2ccccc2)C(c2ccccc2)C1C(=O)OCCc1ccccc1` (stereo not given), the growth inhibition in assay [1] was 36%; in assay [2], 2.85%; in assay [3], 2.45%; in assay [4], 1.5%; in assay [5], -16.9%; in assay [6], 1.3%.
With `Cc1ccc(S(=O)(=O)N2CCCCC2)cc1`, the growth inhibition in assay [1] is -11.8%; in assay [2], -3.35%; in assay [3], 38.3%; in assay [4], -26.1%; in assay [5] it was -6.75%; in assay [6] it was -20.5%.
For the molecule `CCCCCCCCCCCC1=c2o[nH]c2=C(c2ccccn2)C(=O)C1=O`, the growth inhibition in assay [1] is -15.2%; in assay [2], -6.6%; in assay [3], 6.5%; in assay [4], -45.5%; in assay [5], 11.4%; in assay [6], -0.75%.
Consider `COC(=O)CNC(=O)C(Cc1ccc(OCc2ccccc2)cc1)NC(=O)OC(C)(C)C` (stereo not given), for which the growth inhibition in assay [1] is 6.65%; in assay [2], 11%; in assay [3], 23.1%; in assay [4], 2.25%; in assay [5] it was -10.6%; in assay [6] it was 26.6%.
On to `C/C(=C(/C)c1cc[n+](C)cc1)c1cc[n+](C)cc1`, for which the growth inhibition was 74.4% (active) in assay [1]; 60.6% in assay [2]; 67% in assay [3]; 44.4% in assay [4]; 56.3% in assay [5]; 68.5% in assay [6].
As to `Cc1cccc(CNc2ncnc3[nH]ncc23)c1`, the growth inhibition is -15% in assay [1]; -30.8% in assay [2]; -24.8% in assay [3]; -12.6% in assay [4]; -36.1% in assay [5]; 3.15% in assay [6].
Take `CCC(CO)c1ccccc1` (stereo not given): the growth inhibition is -3.6% in assay [1]; -17.7% in assay [2]; -3.1% in assay [3]; -25.4% in assay [4]; -3.1% in assay [5]; -12.1% in assay [6].
Regarding `N#CC1C=CN(Cc2ccccc2)C=C1C(=O)c1ccccc1` (stereo not given), the growth inhibition in assay [1] was -1.5%; in assay [2] it was -3.9%; in assay [3], -5.85%; in assay [4] it was 2.55%; in assay [5] it was 7.6%; in assay [6] it was 5.2%.
On to `O=C1/C(=C/c2ccc(Cl)cc2)CCC1CCN1CCOCC1` (stereo not given), for which the growth inhibition in assay [1] was 46.9%; in assay [2], 40.5%; in assay [3], 51.2%; in assay [4], 60%; in assay [5] it was 41.2%; in assay [6] it was 59.2%.
Turning to `O=C1C=C(Nc2cc(Cl)ccc2Cl)c2ccccc2C1=O`, the growth inhibition in assay [1] was 9.75%; in assay [2], 4.25%; in assay [3], -8.8%; in assay [4], 6.8%; in assay [5], 15.2%; in assay [6], 32.5%.
Regarding `CCOC(=O)C(NC(=O)NCc1ccc(F)cc1)C(F)(F)F` (stereo not given), the growth inhibition is -46.7% in assay [1]; 2.2% in assay [2]; -31.5% in assay [3]; 19.4% in assay [4]; 51.9% in assay [5]; -43.1% in assay [6].
